Measurements taken from PubChem BioAssay AID1159604 (The Scripps Research Institute Molecular Screening Center, 2016).
This is one part of the list. A number with no mark means an inactive call. Active and inactive are the calls of the source.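 Rule for the calls: active = IC50 of 10 µM or lower in the counterscreen; inactive = IC50 above 10 µM.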

Test: optical artefacts quenching TruHits bead signal – biochemical, TruHits beads, AlphaScreen, artefact control for ASK1 inhibitor project, dose response (AID 1159604);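 note: loss of AlphaScreen light from TruHits beads alone with no ASK1 enzyme present; potency of signal reduction so a low IC50 flags an assay artifact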
Conditions: signal interference counterscreen
Work on `FC(F)(F)c1cccc(CNc2nc(N3CCN(c4ccccn4)CC3)nc3c2ncn3-c2ccsc2)c1` yielded an IC50 of over 20 µM. Compound `Cc1ccccc1-c1cscc1Nc1cnn(-c2cccc(C(=O)Nc3ccc(N4CCOCC4)cc3)c2)c1` has an IC50 of over 19.2 µM. With `Cc1cc(Nc2ccc3c(c2)OCO3)nc(Nc2cccc(N(C)C)c2)n1` the IC50 was 4.88 µM (active). Compound `c1ccc(-c2ncn[nH]2)c(Nc2ccnc(Nc3ccc(N4CCOCC4)cc3)c2)c1` has an IC50 of over 19.2 µM. `FC(F)(F)c1cccc(CNc2nc(N3CCN(Cc4ccc5c(c4)OCO5)CC3)nc3c2ncn3-c2ccccc2)c1` showed an IC50 of over 20.1 µM. For `COc1cc(Nc2nc(N3CCc4ccccc4C3)nc3c2ncn3-c2ccccc2)cc(OC)c1OC`, the IC50 was over 20.1 µM. For `COc1cc2nc(Nc3cccc(N(C)C)c3)nc(Nc3cc(OC)c(OC)c(OC)c3)c2cc1OC`, the IC50 was 8.29 µM (active). `FC(F)(F)c1cccc(CNc2nc(Nc3ccc(N4CCOCC4)cc3)nc3c2ncn3-c2ccsc2)c1` showed an IC50 of over 20.1 µM. In the case of `COc1ccc(CCNc2cc(C)nc(Nc3cccc(N(C)C)c3)n2)cc1`, the IC50 was 4.77 µM (active). Work on `CN1CCN(c2nc(C3COc4ccccc4O3)nc3ccc(-c4cn[nH]c4)cc23)CC1` (configuration not stated) yielded an IC50 of over 19.2 µM. In the case of `Nc1nc(Nc2ccc(N3CCOCC3)cc2)cc(-c2ccc3[nH]ccc3c2)n1`, the IC50 was 11.9 µM. Compound `Fc1cnc(Nc2ccc(N3CCNCC3)cc2)cc1-n1cnc(Nc2ccccc2)n1` has an IC50 of over 19.2 µM.
